# Source: PubChem BioAssay (NCATS)
# Results filed as inconclusive are left out. The source made the active and inactive calls. The call rests on the fitted dose curve; in most records, active means well fitted curve in the direction sought with a large enough effect; inconclusive means small, poorly fitted or top-dose-only effect, or effect the other way, or another doubt; inactive means no such curve, though single readings can be large or run the other way.
# Test: DH5-alpha competent E. coli microbial cell viability qHTS against the NCATS CANVASS Library (AID 1347377)
# Details: BacTiter-Glo ATP luminescence, overnight; series mostly up to 46.1 µM
# From the text: Natural products and their derivatives continue to be wellsprings of nascent therapeutic potential. However, many laboratories have limited resources for biological evaluation, leaving their previously isolated or synthesized compounds largely or completely untested. To address this issue, the Canvass library of natural products was assembled (https://tripod.nih.gov/canvass), in collaboration with academic and industry researchers, for quantitative high-throughput screening (qHTS) across a diverse set of cell-based and biochemical assays. The pure (>85% purity by liquid chromatography/mass spectrometry [LC/MS]) Canvass library of 346 natural products were submitted by 45 academic laboratories and companies around the world. We collected pure natural products to circumvent deconvolution and structure elucidation due to time and resource limitations. The library was formatted into 1536-well plates and evaluated in 50 qHTS (in an 11-pnt concentration series) bioassays with broad scope of disease-relevant mechanisms. The resulting data set from 50 different assays was then systematically analyzed to identify overall trends and specific natural products with interesting biological activities. Reported herein are the results of each individual qHTS and their corresponding assay protocol. The BacTiter-Glo microbial cell viability assay is a homogeneous method for determining the number of viable bacterial cells in culture based on quantitation of the ATP present. ATP is an indicator of metabolically active cells. The homogeneous assay procedure involves adding a single reagent (BacTiter-GloTM Reagent) directly to bacterial cells in medium and measuring luminescence. National Center for Advancing Translational Sciences (NCATS), Rockville, MD National Institute of Health (NIH), Bethesda, Maryland
# DH5-alpha competent E.coli cytotoxicity protocol: 1. In a 1536 well, tissue culture treated white solid bottom plates (Greiner Bio-One North America), 5 uL of DH5-alpha competent E. coli suspension (0.9 OD culture diluted 0.2 OD) was dispensed into columns 1, 2, and 5-48 using the Multidrop Combi dispenser (Thermo Fisher Scientific). 2. Controls and compounds were pin transferred (~23 nL volume) to the assay plates via Wako Pin-tool (Wako Automation, Richmond VA) equipped with a 1536 pin head. The compounds were transferred to columns 5-48 resulting in a final concentration ranging from 0.17nM to 92uM. Daunomycin was used as a control in various concentrations (1mM working concentration; 1:2 dilution; 16 points; n=2; column 2, rows) for a final concentration range of 0.2 nM to 9.2 uM. 3. The assay plates were incubated overnight at 37C, 5% CO2, 95% humidity. 4. 2.5 uL of BacTiterGlo solution (Promega) was then added to the assay plates (column 1-48, rows 1-32). The assay plates were incubated at room temperature for 20 min. 5. Luminescence signal was acquired via the ViewLux plate reader using a clear emission filter, 2 second exposure and 2x binning settings.
row,SMILES,outcome
1,CC1=CC(=O)C2=C(C)C[C@H](O)[C@@H]3[C@H](OC(=O)[C@@H]3C)[C@@H]12,inactive
2,COc1ccc2c3c([nH]c2c1)C(C)=NCC3,inactive
3,CNCCc1ccccc1,inactive
4,CO[C@@H](/C=C/CC/C=C/C(=O)O)[C@@H](O)[C@H](C)[C@@H](O)/C(C)=C/[C@H](C)C(=O)CCCC1CC(=O)NC(=O)C1,inactive
5,CC[C@@H]1CN2CC[C@@]3(O)C(=Nc4cccc(OC)c43)[C@@H]2C[C@@H]1/C(=C\OC)C(=O)OC,inactive
6,C=C1[C@@H](C)[C@H]2[C@H](Cc3ccccc3)NC(=O)[C@]23OC(=O)/C=C/[C@H](O)CCC[C@@H](C)C/C=C/[C@H]3[C@@H]1O,inactive
7,COc1ccc(C23Oc4cc(OC)cc(OC)c4[C@](O)([C@H](c4ccccc4)C2C(=O)NCCCCNC(=O)c2ccccc2)[C@@H]3O)cc1 (stereo partly specified),inactive
8,NCCc1ccccc1,inactive
9,C[C@@H]1CC[C@@H](c2ccoc2)N2C[C@@]3(CC[C@@H]12)CS[C@@]1(CC[C@H]2[C@H](C)CC[C@@H](c4ccoc4)N2[C@@H]1O)C3,inactive
10,COc1ccc2c(c1)[nH]c1c(C)nccc12,inactive
11,CN(C)Cc1c[nH]c2ccccc12,inactive
12,CCC(=O)CCCCC[C@@H]1NC(=O)[C@H]2CCCCN2C(=O)[C@H]([C@@H](C)CC)NC(=O)[C@H](Cc2cn(OC)c3ccccc23)NC1=O,inactive
13,CN1C(=O)[C@]23CC4C(C)(C)[C@@]5(C[C@@]41CN2CC[C@@]3(C)O)C(=O)Nc1c5ccc2c1OC=CC(C)(C)O2 (stereo partly specified),inactive
14,CNCCc1ccc(O)cc1,inactive
15,CC[N@@+]1([O-])C[C@]2(C)CC[C@@H](O)[C@@]34C5C[C@H]6CC[C@@]5(C(C[C@H]23)C41)[C@H](O)[C@@]6(O)CO (stereo partly specified),inactive
16,CC(=O)N[C@H]1CCN2CCC[C@H]12,inactive
17,CCN1C[C@]2(C)CC[C@H](O)[C@]34C1C(C[C@H]23)[C@@]12CC[C@H](CC14)[C@](O)(COC(=O)c1ccc(OC)c(OC)c1)[C@H]2O (stereo partly specified),inactive
18,CCCC[C@@H]1CC[C@H]2CCCC(CCC)N12 (stereo partly specified),inactive
19,CCCCC[C@@H]1OC(=O)[C@@H](C)N(C)C(=O)[C@H](CCCCC)OC(=O)C(C)N(C)C(=O)[C@H](CCCCC)OC(=O)[C@@H](C)N(C)C(=O)[C@H](CCCCC)OC(=O)C(C)N(C)C1=O (stereo partly specified),inactive
20,CCC[C@H]1CC[C@H]2[C@H](C)CCC[C@H]2N1,inactive
21,CCN1C[C@]2(C)CC[C@@H](O)[C@]34C1[C@H](C[C@H]23)C12CCC(CC14)[C@](O)(CO)[C@H]2O (stereo partly specified),inactive
22,CNCCc1c[nH]c2ccccc12,inactive
23,COC(=O)C1=C2Nc3ccccc3[C@@]23CCN2CC(C(C)=O)C1C[C@H]23 (stereo partly specified),inactive
24,CO[C@H](c1ccccc1)[C@H]1NC(=O)C(C)NC(=O)C(C[C@@H](C)CO)N(C)C(=O)[C@@H](C(O)c2cn(C(C)(C)C3CO3)c3ccccc23)NC(=O)C(C(C)C=C(C)C)NC(=O)C(CC(C)C)N(C)C(=O)C(C(C)C)NC1=O (stereo partly specified),inactive
25,CC=C1CN(C=O)[C@H]2C[C@@H]1[C@@H](C(=O)OC)[C@@]13CCOC21Nc1ccccc13 (stereo partly specified),inactive
26,C/C=C1/CN2CC[C@]34C(=Nc5ccccc53)[C@@H]2C[C@@H]1[C@H]4C(=O)OC,inactive
